Where “and” joins values, the source holds several entries; their conditions need not be identical. Equal entries are not always repeated. In all, about 5,500 compounds went through this assay and about 2,000 (36%) were called active. Roughly 18% stayed inconclusive and do not appear here. No stated cut-off is given here; in the data, active means normalized growth mostly below about 0.91 (no sharp cut-off); inconclusive means no clear call, values can overlap the other calls; inactive means mostly above about 0.92. This is one part of the list.
Experiment: chemical genetic growth profiling, strain panel (AID 1159580);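 further: tested at 20 µM; growth read once vehicle control cultures reached saturation at 30 °C; 1 = growth at the plate median or of vehicle wells; lower values mean less growth of the strain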
Conditions: S. cerevisiae deletion strains, growth OD

Measured: normalized growth

O=C(O)/C=C(\CC(=O)O)C(=O)O
inactive: locus YAL013W, strain DEP1, active compounds read low 0.995 | locus YAL021C, strain ccr4, active compounds read low 0.998 | locus YAL026C, strain drs2, active compounds read low 1 | locus YAL030W, strain snc1, active compounds read low 0.993 | locus YBL061C, strain skt5, active compounds read low 0.994 | locus YBR009C, strain hhf1, active compounds read low 1 | locus YBR021W, strain FUR4, active compounds read low 0.981 | locus YBR023C, strain chs3, active compounds read low 0.992 | locus YBR171W, strain sec66, active compounds read low 0.989 | locus YBR229C, strain ROT2, active compounds read low 0.993 | locus YBR231C, strain swc5, active compounds read low 0.998 | locus YBR279W, strain paf1, active compounds read low 1.01 | locus YCL011C, strain gbp2, active compounds read low 1 | locus YCL016C, strain dcc1, active compounds read low 1.01 | locus YCL029C, strain bik1, active compounds read low 0.968 | locus YCL061C, strain MRC1, active compounds read low 0.987 | locus YCL069W, strain vba3, active compounds read low 1 | locus YCR088W, strain abp1, active compounds read low 0.99 | locus YDL005C, strain med2, active compounds read low 0.98 | locus YDL035C, strain GPR1, active compounds read low 1 | locus YDL040C, strain nat1, active compounds read low 0.985 | locus YDL074C, strain BRE1, active compounds read low 0.998 | locus YDL101C, strain DUN1, active compounds read low 1 | locus YDL134C, strain PPH21, active compounds read low 1.01 | locus YDL185W, strain tfp1, active compounds read low 1 | locus YDL192W, strain arf1, active compounds read low 0.997 | locus YDR001C, strain nth1, active compounds read low 0.995 | locus YDR069C, strain doa4, active compounds read low 1.01 | locus YDR101C, strain arx1, active compounds read low 0.991 | locus YDR137W, strain rgp1, active compounds read low 1.02 | locus YDR159W, strain sac3, active compounds read low 0.96 | locus YDR162C, strain NBP2, active compounds read low 1.05 | locus YDR195W, strain ref2 0.969 | locus YDR297W, strain sur2, active compounds read low 0.996 | locus YDR318W, strain mcm21, active compounds read low 0.981 | locus YDR334W, strain swr1, active compounds read low 0.981 | locus YDR335W, strain msn5, active compounds read low 0.999 | locus YDR388W, active compounds read low 0.973 | locus YDR392W, strain spt3, active compounds read low 0.992 | locus YDR502C, strain sam2, active compounds read low 0.984 | locus YEL003W, strain gim4, active compounds read low 1 | locus YEL037C, strain rad23, active compounds read low 0.994 | locus YEL061C, strain CIN8 (second series), active compounds read low 1 | locus YEL061C, strain CIN8, active compounds read low 0.996 | locus YER015W, strain faa2, active compounds read low 0.998 | locus YER016W, strain bim1, active compounds read low 0.984 | locus YER110C, active compounds read low 0.982 | locus YER111C, strain swi4, active compounds read low 0.991 | locus YER155C, strain BEM2 (second series), active compounds read low 0.983 | locus YER155C, strain BEM2, active compounds read low 0.989 | locus YER167W, strain BCK2, active compounds read low 0.978 | locus YFR010W, strain ubp6, active compounds read low 0.991 | locus YGL078C, strain dbp3, active compounds read low 0.984 | locus YGL086W, strain mad1, active compounds read low 0.987 | locus YGL167C, strain pmr1, active compounds read low 0.986 | locus YGL173C, strain kem1, active compounds read low 0.997 | locus YGL227W, strain vid30, active compounds read low 0.98 | locus YGL240W, strain doc1, active compounds read low 0.974 | locus YGL248W, strain PDE1, active compounds read low 1.03 | locus YGL253W, strain hxk2, active compounds read low 1 | locus YGR135W, strain pre9, active compounds read low 1.02 | locus YGR252W, strain gcn5, active compounds read low 1.03 | locus YHR013C, strain ard1, active compounds read low 0.999 | locus YHR027C, strain rpn1, active compounds read low 0.993 | locus YHR030C, strain SLT2, active compounds read low 0.987 and 1.01 | locus YHR079C, strain IRE1 (second series), active compounds read low 0.968 | locus YHR079C, strain IRE1, active compounds read low 1.01 | locus YHR094C, strain hxt1, active compounds read low 0.968 | locus YHR129C, strain ARP1, active compounds read low 1 | locus YHR142W, strain chs7, active compounds read low 1.01 | locus YHR200W, strain rpn10, active compounds read low 0.991 | locus YIL066C, strain RNR3, active compounds read low 1.01 | locus YIL073C, strain SPO22, active compounds read low 0.952 | locus YIL125W, strain kgd1, active compounds read low 0.979 | locus YIR030C, strain dcg1, active compounds read low 0.97 | locus YJL092W, strain hpr5, active compounds read low 0.994 | locus YJL095W, strain BCK1 (second series), active compounds read low 0.997 | locus YJL095W, strain BCK1, active compounds read low 1.05 and 1 | locus YJL115W, strain asf1, active compounds read low 0.998 | locus YJL129C, strain trk1, active compounds read low 0.996 | locus YJL134W, strain LCB3, active compounds read low 0.993 | locus YJL154C, strain vps35, active compounds read low 0.994 | locus YJL164C, strain tpk1, active compounds read low 1.02 | locus YJL166W, strain qcr8, active compounds read low 0.998 | locus YJL168C, strain set2, active compounds read low 0.969 | locus YJL187C, strain SWE1 (second series), active compounds read low 1.02 | locus YJL187C, strain SWE1, active compounds read low 0.997 | locus YJR043C, strain POL32, active compounds read low 1 | locus YJR066W, strain TOR1, active compounds read low 0.972 | locus YJR075W, strain HOC1, active compounds read low 1.03 | locus YKL009W, strain mrt4, active compounds read low 0.957 | locus YKL068W, active compounds read low 0.981 | locus YKL085W, strain MDH1 (second series), active compounds read low 0.989 | locus YKL085W, strain MDH1, active compounds read low 0.989 | locus YKL160W, strain elf1, active compounds read low 0.993 | locus YKR001C, strain vps1, active compounds read low 0.956 | locus YKR026C, strain gcn3, active compounds read low 0.993 | locus YKR091W, strain srl3, active compounds read low 0.999 | locus YLL001W, strain dnm1, active compounds read low 1.01 | locus YLL026W, active compounds read low 0.988 | locus YLL041C, strain sdh2, active compounds read low 1 | locus YLR027C, strain aat2, active compounds read low 0.996 | locus YLR039C, strain RIC1, active compounds read low 1.02 | locus YLR058C, strain SHM2, active compounds read low 1.01 | locus YLR102C, strain apc9, active compounds read low 0.974 | locus YLR113W, strain HOG1, active compounds read low 1.01 | locus YLR221C, strain rsa3, active compounds read low 0.976 | locus YLR258W, strain gsy2, active compounds read low 0.986 | locus YLR262C, strain YPT6 (second series), active compounds read low 1.01 | locus YLR262C, strain YPT6, active compounds read low 1.02 | locus YLR268W, strain sec22, active compounds read low 0.977 | locus YLR320W, strain mms22, active compounds read low 0.982 | locus YLR330W, strain CHS5, active compounds read low 0.99 | locus YLR342W, strain FKS1 (second series), active compounds read low 0.99 | locus YLR342W, strain FKS1, active compounds read low 0.987 | locus YLR357W, strain rsc2, active compounds read low 0.991 | locus YLR370C, strain arc18, active compounds read low 0.997 | locus YLR371W, strain rom2, active compounds read low 0.972 | locus YLR384C, strain iki3, active compounds read low 0.984 | locus YLR418C, strain cdc73, active compounds read low 1.01 | locus YML016C, strain PPZ1, active compounds read low 0.986 | locus YML032C, strain rad52, active compounds read low 0.986 | locus YML120C, strain ndi1, active compounds read low 1 | locus YML124C, strain tub3, active compounds read low 0.97 | locus YMR058W, strain fet3, active compounds read low 0.997 | locus YMR078C, strain ctf18, active compounds read low 0.975 | locus YMR125W, strain sto1, active compounds read low 0.997 | locus YMR129W, active compounds read low 0.996 | locus YMR205C, strain PFK2, active compounds read low 1.01 | locus YMR223W, strain ubp8, active compounds read low 0.996 | locus YMR231W, strain pep5, active compounds read low 0.967 | locus YMR307W, strain GAS1, active compounds read low 1.06 | locus YNL067W, strain RPL9B, active compounds read low 1.03 | locus YNL071W, strain lat1, active compounds read low 1 | locus YNL128W, strain TEP1, active compounds read low 1 | locus YNL153C, strain GIM3, active compounds read low 1.04 | locus YNL183C, strain NPR1, active compounds read low 0.979 | locus YNL209W, strain ssb2, active compounds read low 1 | locus YNL233W, strain BNI4, active compounds read low 1.02 | locus YNL248C, strain rpa49, active compounds read low 0.995 | locus YNL250W, strain rad50, active compounds read low 0.982 | locus YNL271C, strain bni1, active compounds read low 0.972 | locus YNL298W, strain CLA4, active compounds read low 0.978 | locus YNL307C, strain MCK1, active compounds read low 0.982 | locus YNL322C, strain KRE1 (second series), active compounds read low 0.99 | locus YNL322C, strain KRE1, active compounds read low 0.998 | locus YNR049C, strain mso1, active compounds read low 0.992 | locus YNR052C, strain pop2, active compounds read low 0.971 | locus YOL006C, strain TOP1, active compounds read low 0.969 | locus YOL012C, strain htz1 0.984 | locus YOL147C, strain pex11, active compounds read low 0.986 | locus YOR001W, strain rrp6, active compounds read low 0.969 | locus YOR061W, strain CKA2, active compounds read low 0.988 | locus YOR069W, strain VPS5, active compounds read low 0.989 | locus YOR070C, strain gyp1, active compounds read low 0.981 | locus YOR080W, strain dia2, active compounds read low 0.985 | locus YOR083W, strain WHI5, active compounds read low 1.01 | locus YOR106W, strain vam3, active compounds read low 1.01 | locus YOR136W, strain idh2, active compounds read low 0.98 | locus YOR144C, strain elg1, active compounds read low 0.984 | locus YOR184W, strain ser1, active compounds read low 0.999 | locus YOR231W, strain MKK1, active compounds read low 1.05 | locus YOR265W, strain rbl2, active compounds read low 0.995 | locus YOR270C, strain vph1, active compounds read low 1.04 | locus YOR290C, strain snf2, active compounds read low 0.964 | locus YOR316C, strain cot1, active compounds read low 0.97 | locus YPL051W, strain arl3, active compounds read low 0.989 | locus YPL055C, strain LGE1, active compounds read low 1.03 | locus YPL078C, strain atp4, active compounds read low 1 | locus YPL106C, strain sse1, active compounds read low 0.997 | locus YPL240C, strain hsp82, active compounds read low 0.996 | locus YPL241C, strain CIN2, active compounds read low 0.993 | locus YPL256C, strain CLN2, active compounds read low 1 | locus YPR119W, strain clb2, active compounds read low 0.957 | locus YPR141C, strain kar3, active compounds read low 0.975 | locus YPR163C, strain tif3, active compounds read low 0.984 | locus YPR167C, strain met16, active compounds read low 0.951 | strain wtn01, active compounds read low 0.954
